Laboratory results as given in PubChem BioAssay (Tox21).
Inconclusive results are not listed. A number with no mark means an inactive call. Calls follow the shape of the full dose curve.

Molecular target: Vitamin D3 receptor (Homo sapiens) (UniProt P11473)
Assay: qHTS assay to identify small molecule agonists of the vitamin D receptor (VDR) signaling pathway (AID 743222)
Conditions: HEK293T VDR-UAS-bla, beta-lactamase FRET ratio, 16 h; series mostly up to 63.5 µM; activation: at the top concentration
Source text: National Center for Advancing Translational Sciences [NCATS]
NIH Chemical Genomics Center [NCGC]
U.S. Environmental Protection Agency [EPA]
National Institutes of Environmental Health Sciences [NIEHS]
National Toxicology Program [NTP]
U.S. Food and Drug Administration [FDA]
The vitamin D receptor (VDR), a member of nuclear hormone receptor superfamily, plays a critical role in calcium homeostasis and bone metabolism. It is also involved in cell differentiation and growth, and thrombogenicity.
Tox21 Assay Protocol Summary:
VDR-bla cells were dispensed at 2,000 cells/6 uL/well into black wall/clear-bottom 1536-well plates using a Multidrop Combi (Thermo Fisher Scientific, Waltham, MA) dispenser. After the assay plates were incubated at a 37C and 5% CO2 for 4 h, 23 nL of compounds dissolved in DMSO, positive controls or DMSO only was transferred to the assay plate by a Pintool station (Kalypsys, San Diego, CA). The plates were incubated at 37C and 5% CO2 for 16 h. After 1 uL of LiveBLAzerTM B/G FRET substrate was added using a Bioraptr Flying Reagent Dispenser (FRD) workstation (Beckman Coulter, Indianapolis, IN, USA), the plates were incubated at room temperature for 2 h, and fluorescence intensity was measured by an Envision plate reader (PerkinElmer, Shelton, CT).
% is scaled to controls: 0 for no effect and ±100 for the full control effect.

Sequence of Vitamin D3 receptor (Homo sapiens) (P11473 whole entry, looked up): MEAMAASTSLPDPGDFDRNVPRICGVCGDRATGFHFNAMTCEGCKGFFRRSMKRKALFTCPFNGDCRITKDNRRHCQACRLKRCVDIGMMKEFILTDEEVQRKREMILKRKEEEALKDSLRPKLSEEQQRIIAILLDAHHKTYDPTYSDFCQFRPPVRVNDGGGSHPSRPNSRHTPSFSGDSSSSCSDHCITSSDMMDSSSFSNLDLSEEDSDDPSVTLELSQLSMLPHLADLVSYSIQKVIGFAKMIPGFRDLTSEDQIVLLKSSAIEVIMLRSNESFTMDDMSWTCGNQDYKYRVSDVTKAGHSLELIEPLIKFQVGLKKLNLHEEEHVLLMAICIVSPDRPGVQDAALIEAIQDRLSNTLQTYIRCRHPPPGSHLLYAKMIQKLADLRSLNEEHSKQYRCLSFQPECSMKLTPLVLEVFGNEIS

| SMILES | activation |
| --- | --- |
| COC(=O)c1cc(Cl)cc(Cl)c1 | -1.29% |
| CC1(C)CC(OC(=O)CCCCCCCCC(=O)OC2CC(C)(C)NC(C)(C)C2)CC(C)(C)N1 | 1.1% [at 29.5 µM] |
| C=CCOC(=O)CCCCCC | 1.67% |
| C/C(CC(C)C)=N\O | 8.21% |
| OC1OCCOC1O (stereo not given) | 4.91% |
| O=C1OCCO1 | 10.4% [at 81.1 µM] |
| N#Cc1ccccc1O | 0.231% |
| O=C1NC(c2ccccc2)(c2ccccc2)C(=O)N1COP(=O)(O)O | 3.16% |
| CC(C)=CCC[C@@](C)(O)[C@H]1CC=C(C)CC1 | -2.54% |
| CCC(=O)CC | -0.603% |
| CCCSSCCC | 0.578% |
| C=CCCCCCCCC | 7.68% [at 81.1 µM] |
| CC(=O)CCC1=C(C)CCCC1(C)C | -8.57% |
| Cc1ccc2c(c1)C(=O)c1ccccc1C2=O | -18.7% |
| O=C(NCN1CCOCC1)c1cnccn1 | 5.11% |
| CC1c2ccccc2CN1NC(=O)c1ccc(Cl)c(S(N)(=O)=O)c1 (stereo not given) | -0.915% |
| c1ccc2cnccc2c1 | 4.67% |
| CCC(C(=O)OCCN1CCOC(c2ccccc2)C1C)c1ccccc1 (stereo not given) | 3.47% |
| c1ccc(B(c2ccccc2)c2ccccc2)cc1 | 7.3% |
| CCO | -3.15% [at 81.1 µM] |

| SMILES | activation |
| --- | --- |
| Nc1nc(-c2ccccc2)c(Br)c(=O)[nH]1 | 2.21% |
| CCCCCC(C)O (stereo not given) | 4.3% |
| O=C1CCC(=O)N1Cl | -0.711% |
| NCCOCCN | 2.34% |
| CC1=C(C(=O)O)N2C(=O)[C@@H](NC(=O)[C@H](N)C3=CCC=CC3)[C@H]2SC1 | 7.62% |
| O=C(CCCl)NCCc1ccccc1 | -0.607% |
| CCCC(=O)OC/C=C(\C)CCC=C(C)C | -9.04% |
| COc1c2occc2c(OC)c2c(=O)cc(C)oc12 | -0.488% |
| COS(=O)(=O)O | 5.17% |
| O=S(=O)(O)c1ccc2c(N=Nc3ccc(S(=O)(=O)O)c4ccccc34)c(O)c(S(=O)(=O)O)cc2c1 | -5.96% [at 6.01 µM] |
| C=C(C)C1CC=C(C)C(=O)C1 (stereo not given) | -0.427% |
| OC[C@H]1O[C@@H](O[C@@H]2[C@@H](CO)O[C@](O)(CO)[C@H]2O)[C@H](O)[C@@H](O)[C@H]1O | 9.04% |
| CCN1CCCC1CN (stereo not given) | 10.3% |
| CC(=O)OC1CCCCC1C(C)(C)C (stereo not given) | 0.727% |
| O=[N+]([O-])c1c(Cl)cc(Cl)cc1Cl | 0.862% |
| OC[C@@H](O)C(O)[C@@H](O)CO (stereo not given in full) | 7.26% [at 81.1 µM] |
| CC/C=C\CCOC(=O)c1ccccc1O | 1.98% |
| CCN(CC)CCN | -1.76% |
| CCC(=O)Oc1ccc2c(c1)CC[C@@H]1[C@@H]2CC[C@@]2(C)[C@H]1C[C@@H](OC(=O)CC)[C@@H]2OC(=O)CC | -4.68% |
| CSc1cnccn1 | 0.023% |
